From article PMC4336329 (PLoS ONE, 2015)
The campaign covered roughly 310,000 compounds. About 14,000 (4.5%) showed an effect of 50% or more. Effects have a minus sign here. Shown is part of a subset that was picked to be rich in strong results.

The compounds below were run against human ether-à-go-go-related gene (hERG) potassium channel (human, UniProt Q12809) (assay: primary screen, population patch clamp on CHO cells stably expressing hERG; higher = less effect of the substance).
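Also: peak tail current of the secondary pulse compared with the same well before compound.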

human ether-à-go-go-related gene (hERG) potassium channel, sequence (Q12809 whole entry, looked up): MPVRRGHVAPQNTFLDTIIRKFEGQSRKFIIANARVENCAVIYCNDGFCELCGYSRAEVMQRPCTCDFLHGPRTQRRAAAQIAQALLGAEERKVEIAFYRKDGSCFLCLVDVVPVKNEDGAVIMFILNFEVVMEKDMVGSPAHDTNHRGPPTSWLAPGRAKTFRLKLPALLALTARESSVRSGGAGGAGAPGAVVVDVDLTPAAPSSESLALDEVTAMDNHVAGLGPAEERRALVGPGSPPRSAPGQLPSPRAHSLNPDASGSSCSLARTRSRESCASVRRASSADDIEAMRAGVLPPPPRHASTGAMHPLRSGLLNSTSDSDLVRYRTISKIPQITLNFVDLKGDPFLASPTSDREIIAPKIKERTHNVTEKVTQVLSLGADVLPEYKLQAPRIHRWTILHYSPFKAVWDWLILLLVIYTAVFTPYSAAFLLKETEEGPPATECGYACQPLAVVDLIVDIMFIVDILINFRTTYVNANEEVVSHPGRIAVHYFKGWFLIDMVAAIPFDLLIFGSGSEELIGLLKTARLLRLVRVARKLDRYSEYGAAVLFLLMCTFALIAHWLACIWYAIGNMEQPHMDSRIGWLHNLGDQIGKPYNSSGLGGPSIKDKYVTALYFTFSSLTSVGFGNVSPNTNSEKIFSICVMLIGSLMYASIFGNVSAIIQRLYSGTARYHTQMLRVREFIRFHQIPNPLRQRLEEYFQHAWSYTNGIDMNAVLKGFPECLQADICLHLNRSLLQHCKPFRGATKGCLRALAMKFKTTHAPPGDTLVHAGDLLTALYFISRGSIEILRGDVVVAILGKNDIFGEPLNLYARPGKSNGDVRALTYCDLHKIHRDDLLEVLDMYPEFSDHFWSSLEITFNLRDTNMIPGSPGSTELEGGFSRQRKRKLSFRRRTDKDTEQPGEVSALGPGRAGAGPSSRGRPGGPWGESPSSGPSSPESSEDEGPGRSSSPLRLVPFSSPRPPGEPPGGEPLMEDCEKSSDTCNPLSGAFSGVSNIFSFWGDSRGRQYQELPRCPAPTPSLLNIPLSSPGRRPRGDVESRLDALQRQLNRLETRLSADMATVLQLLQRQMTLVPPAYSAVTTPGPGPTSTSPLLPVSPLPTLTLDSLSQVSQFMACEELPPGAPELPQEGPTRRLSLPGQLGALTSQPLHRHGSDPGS

SMILES | hERG current change (%, negative = inhibition) at 10uM [%]
c1coc(CN=C2NC(=NCc3ccco3)c3ccccc32)c1 | -66.4
Cc1ccc(NC(=O)c2ccc(OC(=O)c3cc4ccccc4o3)cc2)cc1 | 8.66
CCOC(=O)C1(Cc2ccc(Cl)cc2)CCN(Cc2cn(CC)nc2C)CC1 | -67.7
CCCCc1ccc(-c2nc(-c3ccncc3)no2)cc1 | 16
Cc1cnc(CN2CCc3c([nH]c4ccccc34)C2CC(C)C)[nH]1 (stereo not shown) | -45.1
Nc1ccc(C(=O)N2CCN(S(=O)(=O)/C=C/c3ccccc3)CC2)cc1[N+](=O)[O-] | -43.9
COc1ccc(C(=O)NC(=S)NC(C)c2ccccc2)cc1 (stereo not shown) | 21.8
CCCNC(=O)C1CCN(c2nc(C)cc(C)n2)CC1 | 0.749
C=CCN1CCN(C(=O)c2oc3ccccc3c2C)CC1 | -0.434
Cn1c(SCC(=O)OC2CCCCC2)nnc1-c1ccc2c(c1)OCO2 | -19.7
Cc1csc(NC(=O)CSc2nc(=O)n(CCN(C)C)c3c2CCCC3)n1 | -55.9
CN(Cc1cccc(F)c1)C(=O)c1cc(S(=O)(=O)N2CCOCC2)ccc1N1CCCC1 | -24.5
COc1ccc(C(CNC(=O)COc2ccccc2C)N2CCCCC2)cc1 (stereo not shown) | -20.7
CCOC(=O)C1CCCN(C(=O)c2cc3c(-c4cccc(OC)c4)nn(C)c3s2)C1 (stereo not shown) | -60.7
Cc1ccccc1OCC(O)CN1CCCCC1.Cl (stereo not shown) | 9.68
CCc1ccc(CNCCc2ccc(F)cc2)cc1 | -72.8
Cc1cc(NC(=O)Cc2ccccc2)c2ccccc2n1 | 14.2
O=C(C1=C[C@@H](c2ccc3c(c2)OCO3)C[C@@H](OCCCCO)O1)N1CCOCC1 | 7.64
CC(C)(C)Nc1nc(-c2ccccn2)nc2ccccc12 | -69.8
O=C(COC(=O)CCNS(=O)(=O)c1ccc2c(c1)OCCO2)NC1CCCc2ccccc21 (stereo not shown) | -0.954
CCCNC(=O)c1ccc2c(c1)ncn2-c1cc(C)cc(C)c1 | -55.1
C/C(=C\c1ccccc1F)C1Nc2cccc3cccc(c23)N1 | 13.1

SMILES | hERG current change (%, negative = inhibition) at 10uM [%]
O=c1oc(-c2ccccc2NS(=O)(=O)c2ccc3ccccc3c2)nc2ccccc12 | 22.9
COc1cccc(CN2CCC(N(CCc3ccccc3)Cc3ccccc3)CC2)c1OC.O=C(O)C(=O)O | -60.3
CN(C)C(=S)NC1(C)CCS(=O)(=O)C1 (stereo not shown) | 6.89
CCCCc1cc(C)c(S(=O)(=O)c2ccccc2C)c(=O)[nH]1 | 3.69
O=C(CCCn1c(SCc2cc(=O)n3cc(Cl)ccc3n2)nc2ccccc2c1=O)NCC1CCCO1 (stereo not shown) | -53.7
CC(=O)O.CN1CCCC(CN2c3ccccc3Sc3ccccc32)C1 (stereo not shown) | -28.4
CC(C)(C)C(=O)N1CCN(c2nc3ccc(Cl)cc3s2)CC1 | -12.2
O=C(COC(=O)c1ccccc1NC(=O)c1ccco1)Nc1ccc2c(c1)OC(F)(F)O2 | 12.2
O=C1CC[C@@H](CN(Cc2ccccn2)Cc2nc(Cc3cccc(C(F)(F)F)c3)no2)N1 | -48.4
O=C(C1CCN(C2CCN(Cc3ccc4c(c3)CCO4)CC2)CC1)N1CCOCC1 | -26.6
CCCC(O)(c1ccc(OC)cc1)C(CN(C)C)c1ccccc1 (stereo not shown) | -4.69
CCN1CCN(S(=O)(=O)c2ccc(Cl)c(C(=O)N(C)Cc3ccc(F)cc3)c2)CC1 | -25.1
C=CCN1CCN(C(c2ccccc2OC)c2nnnn2C(C)(C)C)CC1.Cl (stereo not shown) | -0.19
Cc1cc(OC(C)C)c2c(-c3ccccc3)cc(=O)oc2c1 | 16.2
Cn1c(=O)c(=O)n(C)c2cc(S(=O)(=O)CCC(=O)NCc3ccccc3)ccc21 | 20
Nn1c(COc2ccccc2F)nnc1SCC(=O)NC1CC1 | 0.387
CN(Cc1cccc(-n2cccn2)c1)Cc1cn(C)nc1-c1ccccc1F | 15.9
Cc1oc2ccc(O)c(CN3CCOCC3)c2c1C(=O)c1ccc(Cl)cc1 | -41
Cc1ccc(C(=O)N2CCN(c3cccc(Cl)c3)CC2)cc1C | -13.4
C#Cc1ccc([C@@H]2C=C(C(=O)NC3CC3)O[C@H](OCC)[C@H]2CCCO)cc1 | -35.2
COc1cc(NC(=O)Nc2ccccc2OC)c(OC)cc1NC(=O)CN1CCCCC1 | 1.04
C=CCn1cnc2c(c1=O)c1nc3ccccc3nc1n2/N=C/c1cc(OC)c(OC)c(OC)c1 | -22.1

SMILES | hERG current change (%, negative = inhibition) at 10uM [%]
CC(C(=O)N1CCCC1)c1ccc([N+](=O)[O-])cc1 (stereo not shown) | -0.0422
O=S(=O)(NCC(c1cccnc1)N1CCN(c2ccccc2F)CC1)c1cccs1 (stereo not shown) | -60.5
Cc1ccsc1C(=O)N1CCN(c2ncc(C(F)(F)F)cc2Cl)CC1 | -21
O=C(CN1C(=O)c2ccccc2C1=O)NCCOc1ccccc1 | -2.09
Cc1cc(NC(=O)c2ccc(N(C)S(=O)(=O)c3ccccc3)cc2)no1 | -11.5
COc1ccc(OCC(=O)N/N=C(\C)CC(=O)Nc2cccc([N+](=O)[O-])c2)cc1 | -53.8
Nc1c(-c2ccccc2)cnn1-c1ccccc1 | 12
Cl.Clc1ccc(OCCCCN2CCc3ccccc3C2)cc1 | -68.1
Cl.OC(CN1CC=C(/C=C/c2ccc(Br)cc2)CC1)c1ccccc1 (stereo not shown) | -2.33
COc1cc2c(C(=O)N3CCN(C)CC3)c(CSc3ccccc3)n(C)c2cc1Br | -74
Cc1ccc(C2(O)CN(c3ccccc3C)C3=[N+]2CCS3)cc1.[Br-] (stereo not shown) | -28.1
CCOc1ccc(C2/C(=C(\O)c3ccc4c(c3)OCCO4)C(=O)C(=O)N2CCCN2CCOCC2)cc1OC (stereo not shown) | 3.69
Cc1cc(NCCCN2CCOCC2)n2ncc(-c3ccccc3)c2n1 | -21
O=[N+]([O-])c1ccc(S(=O)(=O)CC(CN2CCOCC2)N2CCOCC2)cc1 (stereo not shown) | -1.68
Cc1ccc(NC(=O)CSc2nnc(-c3ccccn3)n2C)cc1 | -28.1
O=C(CCn1cnc2ccccc2c1=O)Nc1ccc2c(c1)OCCO2 | 15.1
COc1ccccc1C(=O)CC(=O)C(=O)Nc1cccc([N+](=O)[O-])c1C | 8.79
Cl.O=C(c1ccccc1)c1coc2ccc(O)c(CN3CCOCC3)c12 | -60.7
CCSc1nnc([C@H](Cc2c[nH]c3ccccc23)NC(=O)OC(C)(C)C)o1 | -21.5
Cc1ccc(S(=O)(=O)N2CCC(C(=O)NCCN3CCOCC3)CC2)cc1C | 8.7
CCOc1ccc(S(=O)(=O)N(CC(=O)NCc2cccnc2)c2ccc(C)cc2)cc1 | -66.9
COc1ccc(CC(C)CC(=O)NCCc2ccc(OC)c(OC)c2)cc1 (stereo not shown) | 18.9

SMILES | hERG current change (%, negative = inhibition) at 10uM [%]
OCCC1CN(Cc2cnc(-c3ccc(Cl)cc3)nc2)CCN1C1CCCC1 (stereo not shown) | -73.5
Cc1cccc(OCCC(=O)Nc2ccc(N3CCOCC3)cc2N2CCOCC2)c1 | -19.7
COc1ccccc1CN1CCN(S(=O)(=O)c2ccc(C)cc2)CC1 | -19
C=CCNC(=O)c1c(-c2c(F)cccc2Cl)noc1C | -1.62
COc1cc(/C=C(\C#N)c2ccccn2)ccc1OCC(=O)Nc1cccc(C(F)(F)F)c1.Cl | 0.582
N/C(=N\OC(=O)c1ccc2ccccc2c1)c1ccncc1 | -38.4
Cc1cc(C)n(CC(=O)NNC(=O)C2CC(=O)N(Cc3ccccc3Cl)C2)n1 (stereo not shown) | 1.16
O=C(c1ccccc1)c1ccccn1 | 2.58
CCOC(=O)NNc1nncc2ccccc12.Cl | 2.17
O=C(NCC1CCCN(Cc2cccc(C(F)(F)F)c2)C1)c1ccc(F)cc1 (stereo not shown) | -58.2
O=C(CCC(=O)N1CCOc2ccccc21)NCCCN1CCOCC1 | 5.91
Cc1ccccc1OCc1nnc(SCCN2CCCC2)n1-c1ccccc1.Cl | -65.3
Fc1cccc(CNC2CCN(CCc3ccccc3)CC2)c1 | -42.8
Cc1nn(-c2ccccc2)c(C)c1NC(=O)COC(=O)c1cccc(OC(F)F)c1 | -38.1
O=C1c2ccccc2C(=O)C12OC2c1ccc(Cl)cc1 (stereo not shown) | 6.63
Cc1nc(CNC(=O)C2CCC(=O)N(Cc3cccc(F)c3)C2)sc1C (stereo not shown) | 5.68
Nc1nc(CSCc2ccccc2)nc(N2CCOCC2)n1 | -10.2
COc1cc(C(=O)Nc2ccc(C(=O)c3cccs3)cc2)cc(OC)c1OC | -10.1
COc1cccc(-c2cc(=O)c3cc(NC(=O)c4ccc(N(C)C)cc4)ccc3[nH]2)c1 | 16.2
